These results are taken from ChEMBL document CHEMBL4513146, “CO-ADD screening of Karazin Kharkiv National University (Ukraine) compounds”.

Entries with a potency or affinity are not part of this list.

Assay [1] deals with Klebsiella pneumoniae. The following applies: Concentration 32 ug.mL-1;; ASSAY_TEST Inhibition of Bacterial Growth; detection method Absorption (OD600); MEDIA CAMHB; plate type 384well; NBS; CORNING #3640; time 18 hr.
Assay [2] concerns Candida albicans. As to conditions: Concentration 32 ug.mL-1; ASSAY_TEST Inhibition of Fungal Growth; detection method Absorption (OD530).
In assay [3] the test system is Cryptococcus neoformans. As to conditions: Concentration 32 ug.mL-1; ASSAY_TEST Inhibition of Fungal Growth; detection method Resazurin; Absorption (OD600-OD570); plate type 384well; NBS; CORNING #3640. Background: The colour change of resazurin is a common sign of viable cells or microbes.

In general, Inhibition refers to the change of the read-out against control, counted positive when it falls. On to `CC(C)c1ccc(NC(=O)Cn2nc3c(Sc4ccccc4)nccn3c2=O)cc1`, for which the values for the Inhibition in assay [1], in assay [2] and in assay [3] were -10.24%, 23.16% and -7.48%, respectively.
The like results for `COc1cccc(-n2ccn3c(SCc4ccccc4Cl)nnc3c2=O)c1` were, in that order, 8.33%, 2.81% and -13.51%.
Consider `CCc1ccc(N(Cc2ccccc2Cl)S(=O)(=O)c2cccn3c(C)nnc23)cc1`, for which the Inhibition in assay [1] is reported as 4.84%; in assay [2], 5.69%; in assay [3], -4.25%.
Regarding `CCc1ccccc1Sc1nccn2c(=O)n(CC(=O)Nc3cccc(C)c3)nc12`, the Inhibition is given as 4.48% in assay [1], -0.7% in assay [2] and -3.25% in assay [3].
Regarding `COc1cccc(N(Cc2ccc(F)cc2)S(=O)(=O)c2ccc3nncn3c2)c1`, the Inhibition in assay [1] is -3.46%; in assay [2] it was 1.11%; in assay [3], -15.36%.
Regarding `Cc1ccc(-c2cc3c4nnc(CCC(=O)NCc5ccc(C(F)(F)F)cc5)n4ccn3n2)cc1C`, the Inhibition in assay [1] is recorded as 10.93%; in assay [2] it was 3.64%; in assay [3] it was -31.79%.
Turning to `COc1ccc(NC(=O)Cn2nc3c4cc(-c5ccc(C)c(C)c5)nn4ccn3c2=O)cc1`, the Inhibition is 9.06% in assay [1], 19.37% in assay [2] and -31.22% in assay [3].
Take `CC(C)c1nnc2c(SCC(=O)Nc3cccc(Br)c3)nc3ccccc3n12`: the Inhibition was 2.52% in assay [1], 2.36% in assay [2] and -16.07% in assay [3].
The like results for `COc1ccc(NC(=O)Cn2nc3c(N4CCOCC4)nccn3c2=O)cc1Cl` were, in that order, -0.16%, 2.64% and -7.27%.
As to `COc1cccc(Oc2nccn3c(=O)n(CC(=O)Nc4ccc(Br)cc4F)nc23)c1`, the Inhibition in assay [1] is recorded as 17.17%; in assay [2], 0.55%; in assay [3], -10.01%.
As to `Cc1cc(C)cc(Nc2nc(C)cc3nn(CC(=O)Nc4cc(F)ccc4F)c(=O)n23)c1`, the Inhibition is reported as 17.33% in assay [1], 4.37% in assay [2] and -7.31% in assay [3].
With `Cc1ccc(-c2ccc3nn(Cc4c(F)cccc4Cl)c(=O)n3n2)cc1`, the figures for the Inhibition in assay [1], in assay [2] and in assay [3] were 17.42%, -0.59% and -15.06%, respectively.
Take `COCCCNC(=O)CSc1nnc2c(=O)n(Cc3ccccc3F)ccn12`: the results for the Inhibition in assay [1], in assay [2] and in assay [3] were 15.39%, 4.29% and -16.33%, respectively.
For `COc1cccc(C(=O)Cn2nc3n(CCC(C)C)c(=O)c4sccc4n3c2=O)c1` the same measures were -2.35%, 8.83% and -5.93%.
With `COc1cccc(-n2ccn3c(SCC(=O)Nc4cccc(F)c4)nnc3c2=O)c1`, the results for the Inhibition in assay [1], in assay [2] and in assay [3] were 0.65%, 10.45% and -5.71%, respectively.
As to `COC(=O)c1sccc1NC(=O)CSc1nc2ccccc2n2c(C)nnc12`, the Inhibition is recorded as 6.24% in assay [1], 5.11% in assay [2] and -2.05% in assay [3].
Take `Cc1ccc(-c2cc3c4nn(CC(=O)N5CCN(c6ccc(F)cc6)CC5)c(=O)n4ccn3n2)cc1C`: the results for the Inhibition in assay [1], in assay [2] and in assay [3] were 7.51%, 1.65% and -26.79%, respectively.
In the case of `Cc1ccc(NC(=O)CSc2nc3ccccc3n3c(C(C)C)nnc23)cc1Cl`, the Inhibition was 1.48% in assay [1], -0.39% in assay [2] and -22.27% in assay [3].
Consider `COc1cccc(Cn2nc3ccc(-c4ccccc4)nn3c2=O)c1`, for which the Inhibition in assay [1] is on record as 7.25%; in assay [2], 2.39%; in assay [3] it was -3.25%.
On to `COc1cccc(Oc2nccn3c(=O)n(CC(=O)Nc4ccc(OC)c(Cl)c4)nc23)c1`, for which the figures for the Inhibition in assay [1], in assay [2] and in assay [3] were 9.28%, 1.52% and -8.33%, respectively.
On to `CCOc1ccc(-n2ccn3c(SCC(=O)Nc4cc(Cl)ccc4OC)nnc3c2=O)cc1`, for which the results for the Inhibition in assay [1], in assay [2] and in assay [3] were 12.81%, 1.86% and -5.56%, respectively.
With `O=C(Cn1nc2ccc(-c3ccccc3)nn2c1=O)NC1CCCCC1`, the Inhibition is 16.29% in assay [1], 0.48% in assay [2] and -16.53% in assay [3].
As for `COc1cccc(CN(c2ccc(F)c(F)c2)S(=O)(=O)c2ccc3nncn3c2)c1`, the Inhibition in assay [1] is 0.45%; in assay [2], 4.56%; in assay [3] it was -8.9%.
Take `CC(C)(C)S(=O)(=O)c1ccc2nn(CC(=O)Nc3ccc4c(c3)OCO4)c(=O)n2n1`: the Inhibition in assay [1] is on record as 2.44%; in assay [2], 1.02%; in assay [3], -2.55%.
Regarding `O=c1c2nnc(SCc3ccccc3F)n2ccn1-c1ccc(F)cc1`, the Inhibition is on record as -2.87% in assay [1], 2.17% in assay [2] and -5.92% in assay [3].
As to `COc1ccc(NC(=O)C(C)Sc2nnc3c(=O)n(-c4cccc(OC)c4)ccn23)cc1` (stereo not given), the Inhibition in assay [1] is reported as 4.86%; in assay [2] it was -0.02%; in assay [3] it was -10.81%.
In the case of `COc1ccccc1Cn1c(=O)c2sccc2n2c(=O)n(Cc3cccc(Br)c3)nc12`, the results for the Inhibition in assay [1], in assay [2] and in assay [3] were 0.7%, -0.62% and -14.71%, respectively.
As for `CCc1nnc2c(S(=O)(=O)N(Cc3ccc(F)cc3)c3ccc(Cl)cc3)cccn12`, the Inhibition in assay [1] was 7.23%; in assay [2] it was 3.47%; in assay [3], -6.36%.
`O=C(Cn1nc2ccc(SCc3ccc(Cl)cc3)nn2c1=O)Nc1cccc(F)c1`: the results for the Inhibition in assay [1], in assay [2] and in assay [3] were -5.89%, 31.36% and -11.95%, respectively.
In the case of `O=C(Cn1nc2c(SC3CCCCC3)nccn2c1=O)Nc1cccc(Cl)c1`, the values for the Inhibition in assay [1], in assay [2] and in assay [3] were -2.02%, 27.21% and -17.97%, respectively.
